# MPTP block = permeability transition pore inhibition; isolated mouse mitochondria, Ca2+ swelling absorbance, 30 min; AID 602449; inhibition, % at 10 µM; actives 1.4% (n = 360,000);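 active = inhibition of 50% or more, scaled per plate between neutral and stimulator controls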;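 note: 0% = DMSO wells given calcium and 100% = 1 mM EGTA wells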
# Beta apoptosis = blocks beta cell apoptosis. actives 0.8% (n = 300,000). INS-1E cytokine-induced death, ATP luminescence, 48 h; percent of positive-control rescue, neutral wells zero. AID 435005. protection from apoptosis, % (concentration not given with the values);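 active = Every replicate reaches about 75%, or at least half do and their mean reaches it too, limit read from the data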;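 note: 0% = cytokine-treated negative control wells and 100% = positive control rescue; higher means more ATP so stronger rescue from cytokine killing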
# Mdm2-MdmX inh = disrupts the human Mdm2-MdmX interaction | SaOS-2 split-luciferase Mdm2/MdmX complementation, luminescence | AID 485346 | inhibition, % at 8 µM | actives 3% (n = 330,000) | O15151+Q00987;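 active = inhibition of at least 50% at 8 µM in the primary screen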
# CSC inhib = blocks cancer stem cells | cancer stem cell-like cells viability, luminescence | inhibition, % at 7.5 µM | actives 1.1% (n = 300,000) | AID 2717; in the data active = inhibition above about 75%; tested in HMLE shEcad cells
# SKKanGAS inh = inhibitors of SKKanGAS S. pyogenes growth in kanamycin (SK-promoter or general growth effect). BacTiter-Glo, 6 h. inhibition, % at 7.5 µM. actives 1.3% (n = 300,000). AID 1662;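 active = mean replicate score, as percent of positive control median, at least 50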;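 note: strain carries kanamycin resistance gene driven by streptokinase promoter and grows in 40 µg/ml kanamycin; loss of luminescence reflects streptokinase promoter inhibition or plain growth inhibition; 0% = median of DMSO wells and 100% = positive control at its reference dose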
# GRIN3A LBD mod = NR3A (human) ligand-binding domain modulation; NR3A LBD differential scanning fluorimetry, Tm shift; 0% = protein alone, 100% = glycine-bound protein; Tm shift relative to glycine control, % at 25 µM; actives 2.5% (n = 340,000);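 active = melting temperature shift of at least 10% of the positive control shift, at one fixed dose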
# Mdm2-MdmX conf = confirmation of human Mdm2/MdmX interaction inhibitors | shares compounds with Mdm2-MdmX inh | Mdm2-MdmX binding, luminescent assay | inhibition, % at 8 µM | actives 55% (n = 10,000); in the data active = inhibition above about 40%
# FLuc counter = inhibits full-length luciferase, flagging false Mdm2/MdmX hits. inhibition, % at 8 µM. actives 77% (n = 6,200). SaOS-2 full-length luciferase counterscreen, luminescence. shares compounds with Mdm2-MdmX inh. AID 504607;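 active = mean inhibition at 8 µM reaching about 37%, which flags the compound as non-specific, limit read from the data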;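 note: p53-null SaOS-2 cells with luciferase driven by a doxycycline-inducible promoter; compound on cells about two nights before reading with doxycycline added after day one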
# Rh123 counter = mitochondrial membrane potential, counter-screen | actives 78% (n = 5,000) | isolated mitochondria, Rhodamine 123 fluorescence | inhibition, % at 10 µM | AID 624504 | shares compounds with MPTP block; in the data active = inhibition above about 22%;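 note: 0% = DMSO vehicle and 100% = positive control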
# MPTP abs DR = dose response confirmation of mitochondrial permeability transition pore inhibitors. shares compounds with MPTP block. isolated mitochondria swelling, absorbance. IC50, µM. actives 58% (n = 780). AID 651561; in the data active = IC50 below about 20 µM
# MPTP cs DR = active in counter-screen for permeability transition pore inhibitors. isolated mitochondria counterscreen, fluorescence read-out. shares compounds with MPTP block. IC50, µM. actives 49% (n = 780); in the data active = IC50 below about 80 µM
# Active calls of the source: *; i = inactive; / = no result shown. Compounds with a hit are over-represented: about 6.9% of the library has one in this group of screens.
SMILES,MPTP block,Beta apoptosis,Mdm2-MdmX inh,CSC inhib,SKKanGAS inh,GRIN3A LBD mod,Rh123 counter,others
Cc1ccc(-c2cc(-c3ccc(C)cc3)[n+](-c3ccccc3)c(-c3ccc(C)cc3)c2)cc1,95*,122*,93*,48,22,-13,101*,Mdm2-MdmX conf=94*;FLuc counter=12
CCCCN1C(=O)/C(=C\c2ccco2)C(=O)N(CCc2ccccc2)C1=O,68*,-10,-8,-17,18,0,-6,
O=C(Nc1ccc(Br)cc1)N1C[C@H]2C[C@@H](C1)c1cccc(=O)n1C2,-3,/,10,-8,-5,-2,/,
CN(C)C(=O)Oc1ccc(C(=O)c2ccccc2)cc1,-2,1,-5,-5,4,-1,/,
CN(C)CCOc1ccc(/C(=C(/CCCl)c2ccccc2)c2ccccc2)cc1,106*,/,3,/,101*,-2,-16,MPTP abs DR=6.7*;MPTP cs DR=41*
CCOc1cccc(=NC2CCCCC2)c2c(C)n(C)c(C)c12,62*,67,54*,0,9,-2,71*,Mdm2-MdmX conf=26
O=C(CF)NC(NC(=S)Nc1cccc([N+](=O)[O-])c1)C(Cl)(Cl)Cl (configuration not stated),79*,-6,4,-4,13,-1,92*,
c1ccc(-c2cc(-c3ccccc3)[n+](-c3ccccc3)c(-c3ccccc3)c2)cc1,64*,113*,89*,37,27,-1,89*,Mdm2-MdmX conf=92*;FLuc counter=56*
CCCCn1c(NS(=O)(=O)c2ccccc2)c(C(=O)OCC)c2nc3ccccc3nc21,59*,-3,/,18,23,-11,50*,
COc1ccc(OC)c(NC(=O)N2C[C@H]3C[C@@H](C2)c2cccc(=O)n2C3)c1,-1,4,12,-8,3,-2,/,
Cc1c(C)c2ccc(OCC(=O)N3CCC(C(=O)O)(c4ccccc4)CC3)c(C)c2oc1=O,0,/,18,-5,8,0,/,
COc1ccccc1-n1c(O)c(/C=N/N2CCCCC2)c(=O)n(-c2ccccc2OC)c1=S,2,-7,-4,-1,-4,1,/,
C/C(=N\NC(N)=S)C1=CCC2C3CC[C@H]4CC(O)CC[C@]4(C)C3CC[C@]12C (some centres not stated),65*,/,75*,/,19,-4,14,Mdm2-MdmX conf=15;MPTP abs DR=18*;MPTP cs DR=22*
ClCCN1CCN(c2ccnc3cc(Cl)ccc23)CC1,0,-1,14,-15,1,2,/,
O=C(Nc1ccc(Cl)cc1)N1CC2CC(C1)c1cccc(=O)n1C2 (configuration not stated),60*,-7,13,-8,-8,11*,103*,
Cc1[nH]n(-c2ccccc2)c(=O)c1C(c1ccc([N+](=O)[O-])cc1)c1c(C)[nH]n(-c2ccccc2)c1=O,96*,-4,19,37,2,8,76*,
O=[N+]([O-])c1cc(Cl)c(O)c(-[n+]2c(-c3ccccc3)cc(-c3ccccc3)cc2-c2ccccc2)c1,2,14,14,-3,4,0,/,
O=C(Nc1ccc(Cl)cc1C(=O)c1ccccc1)c1ccc(Br)o1,2,-9,1,-6,-3,3,/,
Cc1ccc(C)c(NC(=S)NCCc2cnc[nH]2)c1,0,-8,4,4,2,-1,/,
CCCCn1c(NC(=O)c2ccc(Br)o2)c(C(=O)OCC)c2nc3ccccc3nc21,4,6,10,13,/,-12,/,
COC(=O)C1=Nc2ccccc2/C1=C\c1c(O)n(-c2cc(OC)ccc2OC)c(=O)[nH]c1=O,58*,0,12,8,10,-4,-3,MPTP abs DR=i;MPTP cs DR=>80

# Screens: PubChem BioAssay, several laboratories
